About 83,000 compounds went through this panel and 20% of them were active in at least one assay; those are over-represented in the sample as a whole.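 48-hour exposure, single concentration, 96-well plates; percent growth endpoint where 0 means no net growth. Active: below 10.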 Values without a mark were called inactive. Calls of active or inactive are those of the source.
Key:
Assay in all cases: NCI-60 one-dose screen, 48 h (100 = growth as untreated, 0 = no growth, -100 = all killed)
Conditions in all cases: 10 µM unless noted
HCT-15 colon = tested on: HCT-15 colon
HT29 colon = tested on: HT29 colon
SNB-75 CNS = tested on: SNB-75 CNS
SNB-19 CNS = tested on: SNB-19 CNS
U251 CNS = tested on: U251 CNS
PC-3 prostate = tested on: PC-3 prostate
SK-MEL-5 melanoma = tested on: SK-MEL-5 melanoma
UACC-62 melanoma = tested on: UACC-62 melanoma
LOX IMVI melanoma = tested on: LOX IMVI melanoma
SK-MEL-28 melanoma = tested on: SK-MEL-28 melanoma
SK-MEL-2 melanoma = tested on: SK-MEL-2 melanoma
EKVX NSCLC = tested on: EKVX NSCLC
SN12C renal = tested on: SN12C renal
UO-31 renal = tested on: UO-31 renal
TK-10 renal = tested on: TK-10 renal
ACHN renal = tested on: ACHN renal
CAKI-1 renal = tested on: CAKI-1 renal
A498 renal = tested on: A498 renal
CCRF-CEM leukemia = tested on: CCRF-CEM leukemia
MOLT-4 leukemia = tested on: MOLT-4 leukemia

Compound	growth (HCT-15 colon)	growth (HT29 colon)	growth (SNB-75 CNS) [%]	growth (SNB-19 CNS) [%]	growth (U251 CNS)	growth (PC-3 prostate)	growth (SK-MEL-5 melanoma) [%]	growth (UACC-62 melanoma) [%]	growth (LOX IMVI melanoma)	growth (SK-MEL-28 melanoma) [%]	growth (SK-MEL-2 melanoma) [%]	growth (EKVX NSCLC) [%]	growth (SN12C renal) [%]	growth (UO-31 renal)	growth (TK-10 renal)	growth (ACHN renal)	growth (CAKI-1 renal)	growth (A498 renal) [%]	growth (CCRF-CEM leukemia)	growth (MOLT-4 leukemia)
COc1cc(C2CC(c3ccc(C)cc3)=NN2C=O)ccc1Oc1nc2c(c(=O)n(C)c(=O)n2C)n1C (stereo not given)	94.3%	72.6%	93	67.2	92.7%	74.3%	58.1	94.5	60.6%	106	121	80.1	52.4	63.1%	113%	88.1%	79.2%	76.9	83.8%	67.2%
ClCc1c(Cl)c(Cl)c(Cl)c(CCl)c1Cl	4.87% (active)	-78.4% (active)	89	58.7	-25.4% (active)	8.08% (active)	61.3	103	-79% (active)	88.7	87.7	101	41.5	-21.7% (active)	-73.9% (active)	8.92% (active)	-76.4% (active)	89	3.24% (active)	13.3%
C=C1C(=O)O[C@H]2[C@H]1CC/C(COC(=O)NCc1cccc(OC)c1)=C\CC[C@@]1(C)O[C@@H]21	-3.38% (active)	-29.9% (active)	71.1	69.9	39.4%	40.1%	29.8	31.5	5.61% (active)	22.5	40.9	54.8	31.6	-9.04% (active)	-11.7% (active)	2.37% (active)	10.4%	81.1	-15% (active)	-7.57% (active)
C[C@@H]1N=C(c2ccc3ccccc3c2)Nc2nc3ccccn3c2C1=O	33.8%	5.93% (active)	37.1	53.3	32.5%	52%	35.3	48.8	48.5%	59.9	36.3	75.6	60.1	55.6%	64.4%	55.4%	38.5%	47.3	52.9%	34.5%
